One may read the AC50 as the midpoint of the concentration-response curve, whichever way the signal moves.

From PubChem BioAssay (EPA / NIEHS) come the findings set out here.

Experiment [1] has as its target Retinoic acid receptor RXR-alpha (Homo sapiens) (UniProt P19793). The experiment is described as follows: OT_NURR1_NURR1RXRa_1440: Odyssey Thera (OT) 24-hour HEK293T Protein Complementation Assay for Nurr1/retinoid X receptor (RXR) (AID 2283386; active = hit-call score of the fitted dose curve at least 0.9, where 1 is the maximum). An outline of the steps:
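Measured as fluorescence from a reconstituted split reporter, this 24 h HEK293T complementation assay scores compound-induced gain of Nurr1/RXRα association relative to DMSO.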

The target of experiment [2] is Peroxisome proliferator-activated receptor gamma (Homo sapiens) (UniProt P37231). The experiment is described as follows: OT_PPARg_PPARgSRC1_0480: Odyssey Thera (OT) 8-hour Protein-Complementation Assay for Peroxisome Proliferator-activated Receptor Gamma / SRC-1 Co-activator (AID 2283387; active = hit-call score of the fitted dose curve at least 0.9, where 1 is the maximum;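 note: nuclear to cytoplasmic split Venus YFP fluorescence ratio reporting PPARg SRC-1 interaction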). An outline of the steps:
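Read-out: 488 nm N/C fluorescence ratio from complemented Venus YFP fragments, ≥350 cells per image, gain-of-signal fitted against DMSO baseline. Fusions of PPARg/SRC-1 with IFP1/IFP2 expressed transiently in HEK293T; compounds applied 8 h.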

Experiment [3] shares this target. The experiment is described as follows: OT_PPARg_PPARgSRC1_1440: Odyssey Thera (OT) 24-hour Protein-Complementation Assay for Peroxisome Proliferator-activated Receptor Gamma/ SRC-1 Co-activator (AID 2283388; active = hit-call score of the fitted dose curve at least 0.9, where 1 is the maximum;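 note: nuclear to cytoplasmic ratio of reconstituted Venus YFP fluorescence in fixed imaged cells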). An outline of the steps: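 Readout: nuclear-to-cytoplasmic 488 nm fluorescence ratio, ≥350 cells per image, 8 images per well, after 24 h compound exposure of HEK293T expressing PPARg/SRC-1 split-YFP fusions. Activity fitted in positive direction against DMSO.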

Read-out in experiment [4]: Tumor necrosis factor receptor superfamily member 6 (Homo sapiens) (UniProt P25445)
The experiment can be described thus: LTEA_HepaRG_FAS: Life Technologies and Expression Analysis (LTEA) Assay for Fas cell surface death receptor (FAS) using HepaRG (AID 2283447). To be noted: mRNA level, 48 h; actives raise or lower the signal. An outline of the steps: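 Differentiated human HepaRG cells, pre-cultured 48 h, were exposed in duplicate for 48 h to 8-point half-log concentrations (top 100 uM, 0.5% DMSO) in serum-free induction medium; FAS mRNA measured by qRT-PCR, normalized to ACTB/GAPDH/POLR2A, bidirectional fit versus DMSO.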

Read-out in experiment [5]: Fatty acid synthase (Homo sapiens) (UniProt P49327)
The experiment can be described thus: LTEA_HepaRG_FASN: Life Technologies and Expression Analysis (LTEA) Assay for Fatty Acid Synthase (FASN) using HepaRG (AID 2283448). The settings on record: mRNA level, 48 h; actives raise or lower the signal. An outline of the steps: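 Transcript-level assay: HepaRG liver cells are treated for 48 h across an eight-point range topping at 100 uM, and FASN mRNA, normalized to three housekeeping genes, is compared with DMSO controls in both directions.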

Read-out in experiment [6]: Cyclin D2 (CCND2), CCND2 (gene 894)
The experiment is described as follows: LTEA_HepaRG_CCND2: Life Technologies and Expression Analysis (LTEA) Assay for Cyclin D2 (CCND2) using HepaRG (AID 2283449).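 Note: CCND2 transcript measured by TaqMan qRT-PCR and normalised to three housekeeping genes.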 To be noted: mRNA level, 48 h; actives raise or lower the signal. An outline of the steps: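 Differentiated human HepaRG cells were exposed for 48 h in serum-free induction medium to eight half-log concentrations topping at 100 uM (0.5% DMSO vehicle). CCND2 mRNA was quantified by TaqMan qRT-PCR, normalised to ACTB, GAPDH and POLR2A, and fitted bidirectionally against DMSO.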

Read-out in experiment [7]: catalase (CAT), CAT (gene 847)
The experiment can be described thus: LTEA_HepaRG_CAT: Life Technologies and Expression Analysis (LTEA) Assay for catalase (CAT) using HepaRG (AID 2283452). The settings on record: mRNA level, 48 h; actives raise or lower the signal. An outline of the steps: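 Differentiated HepaRG cells in serum-free induction medium were dosed 48 h in duplicate, eight half-log concentrations from 100 uM in 0.5% DMSO. Transcript measured by TaqMan qRT-PCR, normalised to ACTB/GAPDH/POLR2A, fitted bidirectionally against DMSO.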

Read-out in experiment [8]: flavin-containing dimethylaniline monooxygenases 3 (FMO3), FMO3 (gene 2328)
The experiment can be described thus: LTEA_HepaRG_FMO3: Life Technologies and Expression Analysis (LTEA) Assay for flavin-containing dimethylaniline monooxygenases 3 (FMO3) using HepaRG (AID 2283453).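 For AC50: FMO3 transcript by TaqMan qRT-PCR normalized to ACTB GAPDH and POLR2A.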 To be noted: mRNA level, 48 h; actives raise or lower the signal. An outline of the steps:
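HepaRG, 48 h exposure, 8-pt half-log series from 100 uM, 0.5% DMSO vehicle, duplicates; FMO3 transcript by Fluidigm TaqMan qRT-PCR, housekeeping-normalized; gain/loss fit vs DMSO.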

Read-out in experiment [9]: Cytochrome P450 (CYP1A1), CYP1A1 (gene 1543)
The experiment is described as follows: LTEA_HepaRG_CYP1A1: Life Technologies and Expression Analysis (LTEA) Assay for Cytochrome P450 (CYP1A1) using HepaRG (AID 2283454). The settings on record: mRNA level, 48 h; actives raise or lower the signal. An outline of the steps:
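qRT-PCR read-out: CYP1A1 transcript normalized to three housekeeping genes, fitted bidirectionally against 0.5% DMSO vehicle baseline. Human HepaRG cells, 48 h chemical exposure, 8-point half-log series topping at 100 uM.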

Read-out in experiment [10]: CFLAR gene, CFLAR (gene 8837)
The experiment can be described thus: LTEA_HepaRG_CFLAR: Life Technologies and Expression Analysis (LTEA) Assay for CFLAR gene using HepaRG (AID 2283455). To be noted: mRNA level, 48 h; actives raise or lower the signal. An outline of the steps:
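HepaRG cells were plated for 48 h, switched to serum-free induction medium, then exposed in duplicate for 48 h to 8 concentrations (top 100 uM, half-log steps, 0.5% DMSO). CFLAR mRNA was measured by qRT-PCR, normalized to ACTB, GAPDH and POLR2A.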

The target in experiment [11] is Retinoic acid receptor RXR-alpha (Homo sapiens) (UniProt P19793). The experiment can be described thus: OT_NURR1_NURR1RXRa_0480: Odyssey Thera (OT) 8-hour HEK293T Protein Complementation Assay for Nurr1/retinoid X receptor (RXR) (AID 2283385; active = hit-call score of the fitted dose curve at least 0.9, where 1 is the maximum). An outline of the steps: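 Compounds are applied to HEK293T cells carrying Nurr1 and RXRα linked to reporter fragments. After 8 h, fluorescence intensity reports heterodimer formation, with DMSO as baseline.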

Read-out in experiment [12]: Cyclin Dependent Kinase Inhibitor 1A (CDKN1A), CDKN1A (gene 1026)
The experiment can be described thus: LTEA_HepaRG_CDKN1A: Life Technologies and Expression Analysis (LTEA) Assay for Cyclin Dependent Kinase Inhibitor 1A (CDKN1A) using HepaRG (AID 2283450). The settings on record: mRNA level, 48 h; actives raise or lower the signal. An outline of the steps: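 HepaRG, 48 h dosing, 8-pt half-log series from 100 uM top, 0.5% DMSO vehicle, duplicates. Readout: TaqMan qRT-PCR of CDKN1A transcript, housekeeping-normalized (ACTB, GAPDH, POLR2A). Up/down curve fit relative to DMSO.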

Read-out in experiment [13]: Cyclin D1 (CCND1), CCND1 (gene 595)
The experiment is described as follows: LTEA_HepaRG_CCND1: Life Technologies and Expression Analysis (LTEA) Assay for Cyclin D1 (CCND1) using HepaRG (AID 2283451). The settings on record: mRNA level, 48 h; actives raise or lower the signal. An outline of the steps: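 qRT-PCR (Fluidigm 96.96 array) read-out of transcript level, housekeeping-normalized (ACTB/GAPDH/POLR2A). HepaRG cells, 48 h chemical exposure, 8-point half-log series from 100 uM, 0.5% DMSO vehicle; gain or loss relative to DMSO baseline.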

For experiment [14], the target named is Bile acid receptor (Homo sapiens) (UniProt Q96RI1). The experiment can be described thus: OT_FXR_FXRSRC1_1440: Odyssey Thera (OT) 24-hour HEK293T Protein-Complementation Assay for Farnesoid X receptor/SRC-1 Co-activator (AID 2283384; active = hit-call score of the fitted dose curve at least 0.9, where 1 is the maximum). An outline of the steps: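 Cell-based binding reporter: interaction of FXR with SRC-1 brings reporter fragments together, giving a fluorescence signal read 24 h after dosing of HEK293T cells.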

Results filed as inconclusive are left out. Activity calls are given as the source filed them. Rule for the calls, unless noted: active = hit-call score of the fitted dose curve at least 0.9, where 1 is the maximum; inactive = score below 0.9.

Fatty acid synthase (Homo sapiens), sequence (P49327 whole entry, looked up): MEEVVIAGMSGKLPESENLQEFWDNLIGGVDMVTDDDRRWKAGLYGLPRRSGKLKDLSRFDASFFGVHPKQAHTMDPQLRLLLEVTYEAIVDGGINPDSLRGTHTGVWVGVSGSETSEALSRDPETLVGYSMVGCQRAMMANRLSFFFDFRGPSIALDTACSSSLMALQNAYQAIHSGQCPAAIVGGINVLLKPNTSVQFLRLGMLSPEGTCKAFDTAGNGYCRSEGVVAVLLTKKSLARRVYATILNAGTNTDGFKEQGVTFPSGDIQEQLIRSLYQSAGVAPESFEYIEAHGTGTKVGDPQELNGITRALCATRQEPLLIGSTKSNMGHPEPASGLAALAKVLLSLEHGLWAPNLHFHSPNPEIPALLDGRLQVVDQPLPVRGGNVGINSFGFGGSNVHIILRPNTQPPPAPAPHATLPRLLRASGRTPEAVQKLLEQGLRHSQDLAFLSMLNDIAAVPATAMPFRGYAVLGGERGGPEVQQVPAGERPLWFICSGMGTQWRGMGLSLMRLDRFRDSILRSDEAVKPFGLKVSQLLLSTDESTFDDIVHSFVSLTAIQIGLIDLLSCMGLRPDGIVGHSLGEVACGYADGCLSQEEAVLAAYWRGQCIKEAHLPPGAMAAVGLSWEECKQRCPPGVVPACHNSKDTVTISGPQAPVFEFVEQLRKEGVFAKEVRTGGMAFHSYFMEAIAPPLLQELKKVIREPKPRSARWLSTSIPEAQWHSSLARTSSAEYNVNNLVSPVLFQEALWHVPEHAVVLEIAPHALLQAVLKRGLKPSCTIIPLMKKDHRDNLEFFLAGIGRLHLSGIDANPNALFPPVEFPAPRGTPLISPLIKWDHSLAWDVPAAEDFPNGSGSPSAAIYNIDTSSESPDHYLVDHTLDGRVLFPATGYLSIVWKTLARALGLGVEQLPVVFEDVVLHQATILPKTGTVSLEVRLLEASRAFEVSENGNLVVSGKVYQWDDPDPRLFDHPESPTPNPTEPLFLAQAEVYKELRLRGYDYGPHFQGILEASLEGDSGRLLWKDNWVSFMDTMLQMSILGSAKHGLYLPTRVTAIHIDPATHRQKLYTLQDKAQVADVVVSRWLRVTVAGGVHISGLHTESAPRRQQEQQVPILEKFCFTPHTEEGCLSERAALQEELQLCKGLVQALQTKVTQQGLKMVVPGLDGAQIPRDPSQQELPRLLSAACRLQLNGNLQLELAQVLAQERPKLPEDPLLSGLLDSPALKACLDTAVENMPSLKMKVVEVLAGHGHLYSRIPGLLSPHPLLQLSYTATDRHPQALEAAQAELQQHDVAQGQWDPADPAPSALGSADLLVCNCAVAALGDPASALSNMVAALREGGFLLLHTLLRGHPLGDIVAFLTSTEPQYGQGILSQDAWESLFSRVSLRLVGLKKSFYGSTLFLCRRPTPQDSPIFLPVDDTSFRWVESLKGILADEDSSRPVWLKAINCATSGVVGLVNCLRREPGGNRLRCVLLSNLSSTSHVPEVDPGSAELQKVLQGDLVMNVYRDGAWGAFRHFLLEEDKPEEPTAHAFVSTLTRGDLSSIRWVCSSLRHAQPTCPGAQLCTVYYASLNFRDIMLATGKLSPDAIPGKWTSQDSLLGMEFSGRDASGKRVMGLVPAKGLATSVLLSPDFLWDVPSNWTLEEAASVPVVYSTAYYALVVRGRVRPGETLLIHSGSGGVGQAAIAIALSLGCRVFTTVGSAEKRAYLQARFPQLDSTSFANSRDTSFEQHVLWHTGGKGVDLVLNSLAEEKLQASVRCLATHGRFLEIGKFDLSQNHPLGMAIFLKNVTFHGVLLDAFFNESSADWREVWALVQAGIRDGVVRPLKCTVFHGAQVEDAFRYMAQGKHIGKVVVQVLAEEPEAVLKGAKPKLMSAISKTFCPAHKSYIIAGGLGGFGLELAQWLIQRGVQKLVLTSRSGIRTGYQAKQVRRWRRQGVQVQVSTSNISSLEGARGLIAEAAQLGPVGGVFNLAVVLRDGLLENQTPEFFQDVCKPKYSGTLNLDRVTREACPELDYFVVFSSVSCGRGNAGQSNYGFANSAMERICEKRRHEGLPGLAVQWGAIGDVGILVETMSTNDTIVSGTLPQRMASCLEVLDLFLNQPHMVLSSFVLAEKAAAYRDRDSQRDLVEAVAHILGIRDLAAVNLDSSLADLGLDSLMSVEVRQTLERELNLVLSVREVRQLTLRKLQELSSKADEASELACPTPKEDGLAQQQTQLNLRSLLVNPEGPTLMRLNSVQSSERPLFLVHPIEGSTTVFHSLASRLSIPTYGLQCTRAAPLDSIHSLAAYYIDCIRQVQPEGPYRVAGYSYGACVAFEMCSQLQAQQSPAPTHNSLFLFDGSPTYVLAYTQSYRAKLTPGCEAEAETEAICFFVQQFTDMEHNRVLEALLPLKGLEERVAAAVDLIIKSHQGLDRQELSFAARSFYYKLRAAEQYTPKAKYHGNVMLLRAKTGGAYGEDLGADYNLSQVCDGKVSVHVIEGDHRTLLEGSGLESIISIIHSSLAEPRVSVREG
Retinoic acid receptor RXR-alpha (Homo sapiens), sequence (P19793 whole entry, looked up, the tested form may be a part): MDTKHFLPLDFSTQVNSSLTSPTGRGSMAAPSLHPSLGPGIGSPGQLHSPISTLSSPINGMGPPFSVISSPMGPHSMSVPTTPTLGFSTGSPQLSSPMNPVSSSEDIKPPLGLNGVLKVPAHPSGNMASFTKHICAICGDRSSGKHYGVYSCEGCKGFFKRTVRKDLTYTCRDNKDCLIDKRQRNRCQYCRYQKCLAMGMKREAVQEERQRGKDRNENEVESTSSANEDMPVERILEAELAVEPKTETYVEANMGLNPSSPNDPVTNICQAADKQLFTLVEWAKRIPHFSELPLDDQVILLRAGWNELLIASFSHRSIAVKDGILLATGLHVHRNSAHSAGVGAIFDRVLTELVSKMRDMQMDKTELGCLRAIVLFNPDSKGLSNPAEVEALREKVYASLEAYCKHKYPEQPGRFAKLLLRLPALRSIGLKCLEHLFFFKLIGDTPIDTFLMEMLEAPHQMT
Peroxisome proliferator-activated receptor gamma (Homo sapiens), sequence (P37231 whole entry, looked up, the tested form may be a part): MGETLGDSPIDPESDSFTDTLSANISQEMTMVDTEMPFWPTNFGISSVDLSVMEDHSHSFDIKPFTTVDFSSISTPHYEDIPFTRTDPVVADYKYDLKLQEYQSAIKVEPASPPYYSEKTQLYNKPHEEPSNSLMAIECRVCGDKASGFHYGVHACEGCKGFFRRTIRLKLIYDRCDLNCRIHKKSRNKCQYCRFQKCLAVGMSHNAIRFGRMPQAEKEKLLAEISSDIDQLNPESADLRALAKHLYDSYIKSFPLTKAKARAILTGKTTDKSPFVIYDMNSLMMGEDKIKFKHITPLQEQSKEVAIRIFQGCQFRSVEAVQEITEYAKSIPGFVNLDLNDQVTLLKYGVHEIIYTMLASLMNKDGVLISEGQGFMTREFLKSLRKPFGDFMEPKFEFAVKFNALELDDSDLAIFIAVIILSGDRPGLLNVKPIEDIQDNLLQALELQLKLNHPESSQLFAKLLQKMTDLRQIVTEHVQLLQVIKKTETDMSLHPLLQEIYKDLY
Bile acid receptor (Homo sapiens), sequence (Q96RI1 whole entry, looked up, the tested form may be a part): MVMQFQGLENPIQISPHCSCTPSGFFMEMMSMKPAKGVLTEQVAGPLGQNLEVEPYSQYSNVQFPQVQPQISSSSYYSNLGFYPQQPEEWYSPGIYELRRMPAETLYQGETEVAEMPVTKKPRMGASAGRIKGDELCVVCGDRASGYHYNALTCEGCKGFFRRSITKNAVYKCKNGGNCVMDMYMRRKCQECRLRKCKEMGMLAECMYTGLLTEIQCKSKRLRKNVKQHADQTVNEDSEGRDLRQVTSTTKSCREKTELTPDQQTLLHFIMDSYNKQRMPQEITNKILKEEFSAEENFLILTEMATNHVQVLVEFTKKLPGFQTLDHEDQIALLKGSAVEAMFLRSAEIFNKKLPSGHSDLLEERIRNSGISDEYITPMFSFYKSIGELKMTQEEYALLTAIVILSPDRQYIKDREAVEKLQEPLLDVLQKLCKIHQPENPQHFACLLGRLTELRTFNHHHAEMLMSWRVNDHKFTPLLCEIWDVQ

As for `O=C1O[C@H]([C@@H](O)CO)C(O)=C1O`, the compound was classed as inactive in experiment [1], in [2], in [3], in experiment [4], in [5] and in experiment [6]. The compound was called inactive in [7], in experiment [8] and in [10]. Further, in [9], the AC50 is 61.8 µM (active).
Take `CC(O)CC(C)(C)O` (centres undefined): the call in [11], in experiment [2], in [3], in [4], in experiment [5] and in experiment [12] was inactive. Besides, the compound was called inactive in experiment [7], in experiment [8], in experiment [9] and in [10].
Take `Cc1occc1C(=O)Nc1ccc(C(=O)N2CCC(F)(F)/C(=C\C(=O)N3CCC(N4CCCCC4)CC3)c3ccccc32)cc1`: the AC50 in experiment [11] was 28.6 µM (active); in experiment [1], 28.3 µM (active); in experiment [5], 19.4 µM (active); in experiment [13], 39.9 µM (active); in experiment [7], 31.2 µM (active); in [8] it was 44 µM (active). Moreover, the results for the AC50 in [9] and in [10] were 16.8 µM (active) and 31.2 µM (active), respectively. The compound was classed as inactive in [2], in [3], in [4] and in experiment [6].
As to `Cc1cc(F)ccc1-c1cc(N2CC[C@@H](O)[C@H]2CO)ncc1N(C)C(=O)C(C)(C)c1cc(C(F)(F)F)cc(C(F)(F)F)c1`, the AC50 was 9.74 µM (active) in experiment [1]; 71.7 µM (active) in experiment [4]; 12.3 µM (active) in experiment [12]; 11.7 µM (active) in [7]; 21.9 µM (active) in [8]; 70.6 µM (active) in experiment [9]. In addition, the AC50 in [10] was 75.7 µM (active). Also, the compound was classed as inactive in [2], in experiment [3], in [5] and in experiment [6].
`c1ccc(C[n+]2cccc3ccccc32)cc1`: the compound was classed as inactive in experiment [14], in [2], in experiment [3], in experiment [4], in experiment [6] and in [13]. For the same compound, the compound was called inactive in experiment [10]. Besides, the AC50 is 50 µM (active) in experiment [5], 31.1 µM (active) in experiment [7], 32.6 µM (active) in [8] and 36.8 µM (active) in [9].
